Data reported in PubChem BioAssay AID1159580 (chemical genetic matrix, 2015).
In all, about 5,500 compounds went through this assay and about 2,000 (36%) were called active. Inconclusive results (about 18%) are left out. No stated cut-off is given here; in the data, active means normalized growth mostly below about 0.91 (no sharp cut-off); inconclusive means no clear call, values can overlap the other calls; inactive means mostly above about 0.92. This is one part of the list.

Assay: chemical genetic growth profiling, strain panel (AID 1159580);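 further: tested at 20 µM; growth read once vehicle control cultures reached saturation at 30 °C; 1 = growth at the plate median or of vehicle wells; lower values mean less growth of the strain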
Details: growth OD

Measured: normalized growth

CCC(=O)Nc1ccc(Cl)c(Cl)c1
inactive: S. cerevisiae deletion strains, locus YJR043C, strain POL32, active compounds read low 0.931 | S. cerevisiae deletion strains, locus YJR075W, strain HOC1, active compounds read low 0.965 | S. cerevisiae deletion strains, locus YKL009W, strain mrt4, active compounds read low 0.976 | S. cerevisiae deletion strains, locus YKL068W, active compounds read low 0.999 | S. cerevisiae deletion strains, locus YKL085W, strain MDH1 (second series), active compounds read low 0.999 | S. cerevisiae deletion strains, locus YKL085W, strain MDH1, active compounds read low 0.999 | S. cerevisiae deletion strains, locus YKL160W, strain elf1, active compounds read low 0.984 | S. cerevisiae deletion strains, locus YKL190W, strain CNB1, active compounds read low 1 | S. cerevisiae deletion strains, locus YKR001C, strain vps1, active compounds read low 0.973 | S. cerevisiae deletion strains, locus YKR026C, strain gcn3, active compounds read low 1 | S. cerevisiae deletion strains, locus YKR091W, strain srl3, active compounds read low 0.982 | S. cerevisiae deletion strains, locus YLL001W, strain dnm1, active compounds read low 0.99 | S. cerevisiae deletion strains, locus YLL026W, active compounds read low 0.989 | S. cerevisiae deletion strains, locus YLL041C, strain sdh2, active compounds read low 0.996 | S. cerevisiae deletion strains, locus YLR027C, strain aat2, active compounds read low 1 | S. cerevisiae deletion strains, locus YLR039C, strain RIC1, active compounds read low 1.02 | S. cerevisiae deletion strains, locus YLR058C, strain SHM2, active compounds read low 1 | S. cerevisiae deletion strains, locus YLR102C, strain apc9, active compounds read low 1 | S. cerevisiae deletion strains, locus YLR221C, strain rsa3, active compounds read low 0.986 | S. cerevisiae deletion strains, locus YLR258W, strain gsy2, active compounds read low 0.996 | S. cerevisiae deletion strains, locus YLR262C, strain YPT6 (second series), active compounds read low 1 | S. cerevisiae deletion strains, locus YLR262C, strain YPT6, active compounds read low 0.978 | S. cerevisiae deletion strains, locus YLR268W, strain sec22, active compounds read low 0.982 | S. cerevisiae deletion strains, locus YLR320W, strain mms22, active compounds read low 0.969 | S. cerevisiae deletion strains, locus YLR330W, strain CHS5, active compounds read low 0.995 | S. cerevisiae deletion strains, locus YLR342W, strain FKS1 (second series), active compounds read low 0.981 | S. cerevisiae deletion strains, locus YLR342W, strain FKS1, active compounds read low 0.973 | S. cerevisiae deletion strains, locus YLR357W, strain rsc2, active compounds read low 0.952 | S. cerevisiae deletion strains, locus YLR370C, strain arc18, active compounds read low 0.985 | S. cerevisiae deletion strains, locus YLR371W, strain rom2, active compounds read low 1.01 | S. cerevisiae deletion strains, locus YLR384C, strain iki3, active compounds read low 1.01 | S. cerevisiae deletion strains, locus YLR418C, strain cdc73, active compounds read low 0.866 | S. cerevisiae deletion strains, locus YML016C, strain PPZ1, active compounds read low 0.997 | S. cerevisiae deletion strains, locus YML032C, strain rad52, active compounds read low 1 | S. cerevisiae deletion strains, locus YML120C, strain ndi1, active compounds read low 1 | S. cerevisiae deletion strains, locus YML124C, strain tub3, active compounds read low 1 | S. cerevisiae deletion strains, locus YMR058W, strain fet3, active compounds read low 0.993 | S. cerevisiae deletion strains, locus YMR078C, strain ctf18, active compounds read low 1 | S. cerevisiae deletion strains, locus YMR125W, strain sto1, active compounds read low 0.98 | S. cerevisiae deletion strains, locus YMR129W, active compounds read low 0.98 | S. cerevisiae deletion strains, locus YMR205C, strain PFK2, active compounds read low 0.958 | S. cerevisiae deletion strains, locus YMR223W, strain ubp8, active compounds read low 1 | S. cerevisiae deletion strains, locus YMR231W, strain pep5, active compounds read low 0.997 | S. cerevisiae deletion strains, locus YMR263W, strain SAP30, active compounds read low 0.986 | S. cerevisiae deletion strains, locus YMR307W, strain GAS1, active compounds read low 0.843 | S. cerevisiae deletion strains, locus YNL067W, strain RPL9B, active compounds read low 0.965 | S. cerevisiae deletion strains, locus YNL071W, strain lat1, active compounds read low 0.987 | S. cerevisiae deletion strains, locus YNL128W, strain TEP1, active compounds read low 0.988 | S. cerevisiae deletion strains, locus YNL153C, strain GIM3, active compounds read low 0.988 | S. cerevisiae deletion strains, locus YNL209W, strain ssb2, active compounds read low 0.988 | S. cerevisiae deletion strains, locus YNL233W, strain BNI4, active compounds read low 0.976 | S. cerevisiae deletion strains, locus YNL248C, strain rpa49, active compounds read low 0.991 | S. cerevisiae deletion strains, locus YNL250W, strain rad50, active compounds read low 1.01 | S. cerevisiae deletion strains, locus YNL271C, strain bni1, active compounds read low 1.01 | S. cerevisiae deletion strains, locus YNL298W, strain CLA4, active compounds read low 0.995 | S. cerevisiae deletion strains, locus YNL307C, strain MCK1, active compounds read low 0.992 | S. cerevisiae deletion strains, locus YNL322C, strain KRE1 (second series), active compounds read low 0.987 | S. cerevisiae deletion strains, locus YNL322C, strain KRE1, active compounds read low 0.995 | S. cerevisiae deletion strains, locus YNR049C, strain mso1, active compounds read low 0.994 | S. cerevisiae deletion strains, locus YNR052C, strain pop2, active compounds read low 1.02 | S. cerevisiae deletion strains, locus YOL006C, strain TOP1, active compounds read low 0.885 | S. cerevisiae deletion strains, locus YOL012C, strain htz1 0.818 | S. cerevisiae deletion strains, locus YOL147C, strain pex11, active compounds read low 0.999 | S. cerevisiae deletion strains, locus YOR001W, strain rrp6, active compounds read low 0.994 | S. cerevisiae deletion strains, locus YOR061W, strain CKA2, active compounds read low 0.997 | S. cerevisiae deletion strains, locus YOR069W, strain VPS5, active compounds read low 1.01 | S. cerevisiae deletion strains, locus YOR070C, strain gyp1, active compounds read low 0.998 | S. cerevisiae deletion strains, locus YOR080W, strain dia2, active compounds read low 0.956 | S. cerevisiae deletion strains, locus YOR083W, strain WHI5, active compounds read low 0.994 | S. cerevisiae deletion strains, locus YOR106W, strain vam3, active compounds read low 0.988 | S. cerevisiae deletion strains, locus YOR136W, strain idh2, active compounds read low 0.998 | S. cerevisiae deletion strains, locus YOR144C, strain elg1, active compounds read low 0.995 | S. cerevisiae deletion strains, locus YOR184W, strain ser1, active compounds read low 0.977 | S. cerevisiae deletion strains, locus YOR265W, strain rbl2, active compounds read low 0.995 | S. cerevisiae deletion strains, locus YOR270C, strain vph1, active compounds read low 0.992 | S. cerevisiae deletion strains, locus YOR290C, strain snf2, active compounds read low 0.988 | S. cerevisiae deletion strains, locus YOR316C, strain cot1, active compounds read low 1.01 | S. cerevisiae deletion strains, locus YPL051W, strain arl3, active compounds read low 0.994 | S. cerevisiae deletion strains, locus YPL055C, strain LGE1, active compounds read low 0.904 | S. cerevisiae deletion strains, locus YPL078C, strain atp4, active compounds read low 0.988 | S. cerevisiae deletion strains, locus YPL106C, strain sse1, active compounds read low 0.952 | S. cerevisiae deletion strains, locus YPL240C, strain hsp82, active compounds read low 0.968 | S. cerevisiae deletion strains, locus YPL241C, strain CIN2, active compounds read low 0.993 | S. cerevisiae deletion strains, locus YPR119W, strain clb2, active compounds read low 1 | S. cerevisiae deletion strains, locus YPR141C, strain kar3, active compounds read low 1.01 | S. cerevisiae deletion strains, locus YPR163C, strain tif3, active compounds read low 0.997 | S. cerevisiae deletion strains, locus YPR167C, strain met16, active compounds read low 1 | S. cerevisiae deletion strains, strain wtn01, active compounds read low 1 | S. cerevisiae strains, strain wild type, active compounds read low 0.994
